Holding throughout (assay): NCI-60 one-dose screen, 48 h (100 = growth as untreated, 0 = no growth, -100 = all killed)
Details in all cases: 10 µM unless noted

The subject of assay [1] is NCI-H23 lung.
Assay [2] concerns NCI-H226 lung.
The test system of assay [3] is NCI-H322M lung.
Assay [4] relates to HOP-62 NSCLC.
In assay [5] the test system is NCI-H460 lung.
Assay [6] deals with HOP-92 NSCLC.
Assay [7] relates to NCI-H522 lung.
Assay [8] has as its system A549/ATCC NSCLC.
Assay [9] concerns 786-0 renal.
For assay [10], the system named is COLO 205 colon.
Assay [11] deals with DU-145 prostate.
For assay [12], the system named is K-562 leukemia.
The test system of assay [13] is MALME-3M melanoma.
The test system of assay [14] is MDA-MB-231 breast.
Assay [15] relates to RXF 393 renal.
Assay [16] deals with SF-268 CNS.
Assay [17] relates to SF-295 CNS.
In assay [18] the test system is SF-539 CNS.
Assay [19] has as its system M14 melanoma.

The panel holds about 83,000 compounds, 20% with a hit somewhere; the sample as a whole holds those more often.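 96-well plates, one dose, 48 hours. Percent growth reported; active if below 10.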 Values without a mark were called inactive. Active and inactive are the calls of the source.

Regarding `Nc1c(C(=O)Nc2c(Cl)cccc2Cl)sc2nc3c(cc12)CCCC3`, the growth in [1] is 84.1%; in assay [2] it was 91.4%; in [3] it was 94%; in assay [4], 50.1%; in [5] it was 66.4%; in assay [6], 89.2%. For the same molecule, the growth is 62.8% in [7]; 66.5% in assay [8]; 103% in [9]; 70.3% in assay [10]; 88.4% in assay [11]; 14.8% in assay [12]. In addition, the growth in assay [13] is 59.2%; in assay [14], 82.5%; in assay [15], 87.9%; in assay [16], 80.9%; in assay [17], 75.8%; in assay [18] it was 75.8%. Further, the growth in [19] was 46.6%.
Turning to `COc1cc2c3c(c4c5ccccc5[nH]c4c2c(OC)c1OC)C(=O)N(O)C3=O`, the growth in assay [1] is 54.9%; in assay [2] it was 42.6%; in [3], 37.4%; in assay [4], 38%; in [5], 26.9%; in assay [6] it was 78.4%. Also, the growth was 45.7% in assay [7]; 60.3% in [8]; 69.6% in assay [9]; 61.1% in assay [10]; 71.7% in assay [11]; 20.8% in assay [12]. The growth in assay [13] was 78.5%; in [14], 44.2%; in [15], 52.2%; in assay [16], 49.3%; in [17], 47.8%; in assay [18], 30.9%. The growth in assay [19] is 37.5%.
As to `CC(Cc1ccco1)C(=O)NC(N)=O` (configuration not stated), the growth in assay [1] was 97.4%; in assay [2], 95.8%; in assay [3] it was 99.2%; in [4], 106%; in assay [5], 107%; in assay [6], 109%. In addition, the growth is 97.4% in [7]; 91.9% in assay [8]; 103% in [9]; 120% in assay [10]; 109% in assay [11]; 110% in [12]. The growth in assay [13] was 103%; in assay [14], 110%; in assay [15] it was 96.7%; in [16] it was 104%; in assay [17], 94.6%; in assay [18], 97.8%. Further, the growth in assay [19] is 101%.
Take `COc1cc2ncnc(Nc3ccc(OCc4cccc(F)c4)c(Cl)c3)c2cc1NC(=O)C1CCCC1`: the growth in assay [1] is 94.8%; in assay [2], 76%; in [3], 34.4%; in assay [4], 78.9%; in assay [5], 88.7%; in assay [6], 76.4%. Also, the growth in [7] was 50%; in assay [8], 65.2%; in [9], 78.3%; in assay [10], 97.2%; in assay [11], 78.3%; in assay [12], 91.2%. For the same molecule, the growth is 107% in assay [13]; 84.5% in assay [14]; 83% in assay [15]; 89.1% in assay [16]; 101% in assay [17]; 96.1% in [18]. In addition, the growth in assay [19] was 71.4%.
In the case of `Cc1ccc(N(CC(=O)Nc2ccc(S(=O)(=O)N3CCC(N4CCCC4)CC3)cc2)S(=O)(=O)c2ccc(Cl)cc2)cc1`, the growth in assay [1] was 77.6%; in [2], 64.7%; in assay [3], 22.5%; in assay [4], 67.6%; in [5], -58.5% (active); in [6], 50.9%. Also, the growth is 44.2% in [7]; 20.2% in assay [8]; -70.5% (active) in assay [9]; -60.5% (active) in assay [10]; 9.76% (active) in assay [11]; -44.9% (active) in assay [12]. The growth in [13] is -81.2% (active); in assay [14], -42.9% (active); in [15], -70.8% (active); in assay [16], 34.8%; in [17], -64.5% (active); in assay [18] it was -89.7% (active). Further, the growth in assay [19] was -68.8% (active).
Regarding `CC[C@]12C=CCN3CC[C@@]4(c5cc([C@H]6CCC(=O)N6)c(OC)cc5N(C)[C@H]4[C@@](O)(C(=O)OC)[C@@H]1OC(C)=O)[C@@H]32`, the growth in [1] was 100% [2.5 µM]; in assay [2], 92.7% [2.5 µM]; in [3] it was 99.8% [2.5 µM]; in assay [4], 98.1% [2.5 µM]; in assay [5], 107% [2.5 µM]; in assay [6] it was 98.5% [2.5 µM]. The growth in [7] was 93% [2.5 µM]; in assay [8] it was 100% [2.5 µM]; in assay [9], 104% [2.5 µM]; in assay [10], 108% [2.5 µM]; in assay [11], 119% [2.5 µM]; in [12], 105% [2.5 µM]. The growth in [13] was 97.5% [2.5 µM]; in assay [14] it was 98.7% [2.5 µM]; in assay [15], 113% [2.5 µM]; in [16], 116% [2.5 µM]; in [17], 100% [2.5 µM]; in assay [18], 92.4% [2.5 µM]. In [19], the growth is 95.5% [2.5 µM].
For `COc1ccc(C2NC(=O)Nc3ccccc32)c(OC)c1` (configuration not stated), the growth in assay [1] is 102%; in assay [2], 89.7%; in assay [3], 96.6%; in [4], 98.5%; in assay [5], 101%; in assay [6], 86.7%. Besides, the growth in [7] was 91.6%; in [8], 98.4%; in assay [9], 103%; in assay [10], 112%; in [11], 112%; in [12], 93.7%. For the same molecule, the growth in assay [13] is 85.6%; in assay [14], 94.7%; in assay [15], 110%; in [16], 100%; in assay [17] it was 94.2%; in [18], 93.8%. Further, the growth in assay [19] is 95.6%.
Turning to `COc1cc2ncnc(Nc3ccc(Oc4ccnc(C)c4)c(C)c3)c2cc1NC(=O)CC1CCSS1` (configuration not stated), the growth in assay [1] is -49.5% (active); in assay [2], 25.8%; in assay [3] it was -49.6% (active); in assay [4], -50.7% (active); in assay [5] it was -53.1% (active); in [6] it was 62.6%. Also, the growth was -57.6% (active) in [7]; -63.8% (active) in assay [8]; 52.5% in assay [9]; -81.1% (active) in assay [10]; -7.01% (active) in [11]; -50.9% (active) in [12]. Moreover, the growth is -27.5% (active) in [13]; -27.8% (active) in assay [14]; 8.74% (active) in assay [15]; -53.2% (active) in assay [16]; -65.3% (active) in [17]; 1.45% (active) in [18]. Besides, the growth in [19] was -65.1% (active).
